Source: PubChem BioAssay AID1159506 (National Center for Advancing Translational Sciences (NCATS), 2015)
Whole data set: some 59,000 sequences, median the read-out near -0.00055, cut for the lowest 2% near -2. The full list was thinned out, with the lowest values kept by preference.

test: Identification of proteins required for the processing of the EWS-FLI1 nascent transcript; details: TC32 Ewing sarcoma NR0B1-luc vs CMV-luc (EWS-FLI1 target promoter against control promoter), 48 h; screened at 20 nM (by protocol);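 note: robust z of luciferase light less the median z of siRNAs with the same seed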
Method in brief: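 Genome-wide siRNA screen (Ambion v4.1, three siRNAs per gene, 20 nM final, RNAiMax) in Ewing sarcoma TC32 cells carrying NR0B1-promoter or CMV-promoter luciferase; OneGlo luciferase read 48 h post-transfection. Data normalized, z-score-MAD transformed and seed-adjusted.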

Sequence | seed-corrected z-score
UCAUCGCCUAUGUCGAUGC against ABCC11 | 0.255
UAAGAAAUGACGUGUGCUG against PTGDR2 | 0.0522
UUUCGAGAAAUAAUACACC against RPA1 | -0.401
UACAUGCUCCGCACAGUCC against NOTCH1 | -0.17
UGUUCAAUCUUGGAGCUGG against LRRC8E | 1.15
UGUUGUAGAAGGUAAACCC against CLRN3 | -2.64
UUCUCCUUCAUCAAGUUCA against S100A7L2 | 0.705
UUAGUUCCCAAGUACUAUC against CHD9 | 0.856
UUAGGUAAUACACUAUUUG against THAP2 | 0.091
UAGUUGUCACCAUCCGUGC against DSE | -2.48
UUGCUGAACAGAUCAGUCC against ELF5 | -0.256
UGUAGGAACACUCAUCACC against KCNA4 | -2.42
AUCUUGGUCACUGGAGGCG against SFRP5 | -3.64
UCUGGAGUGUUUGGGCUGC against CICP18 | -3.73
UUGACAGUUUCCAUCAGGC against PLIN3 | 0.105
AUACUGAAAAUAGUACAUG against KMT5A | 0.332
AGCAGUAUAAAACAGGAGC against TIPARP | 0.177
UUUGUUUCGCUGGUCUUUG against RYBP | -2.49
UUAUCUAUCACCCAAGCAG against RTN4IP1 | -0.598
UUCCUGCUGCGUACACUUC against KCNAB3 | -0.0212
UAUACUCCCGCACAUAGCC against PI4KA | -0.673
UUACUAGAAUCCUCAAUUG against OXR1 | -0.746
UACUUGACGAUGUUGCGCG against ADGRL1 | -0.114

Sequence | seed-corrected z-score
UCUUUGACAAUAUCAACAG against UBE3D | -0.267
UGAAUUUCCGGUGCUUGCC against PDGFB | -0.605
AAGGUGUUUCGAGUUAUGC against POLR2J | -0.205
UUUCCAUAGGAGACGAUGC against CTSG | 0.0794
UUGGAAACUACAGAUGAGA against WDR82 | -2.39
AUCGUCUUGACUGUGGUCC against CEACAM1 | -0.766
UCCAUAUCCCAUGACAUGC against SLC17A6 | -0.139
UCUGGUUCAGCAUGAGCUG against SYT8 | -2.2
UCUGAUCUCACGGAUGAAG against RASEF | 0.117
UAGAAAUCUACAAUCUUGU against NR2C2AP | -0.785
UACAUUGUAGCAGAUGUUG against ACSS2 | -0.36
AGAUCUACUACAGCCGUUC against RARS2 | 0.391
UACCGAUUUGGUAAUAUCG against LY75 | -0.557
UUGUAGUUCAGCUGGUUGU against SPATA2 | -2.04
AACUUUUCACUGGUGACCC against C7orf55 | -0.00837
UGCUUAACCACAGAAGCUG against ADSL | -0.731
UAGGUCGAAAGAACUCAGC against PEX3 | -0.0828
UUCUUUUCCAGGUACGUGA against CCDC105 | -0.394
UUUUCGGUAACUCUGCGUG against SPEN | -0.638
ACACCUGUGACUAAGACCC against SDR39U1 | -0.296
UCUGUUGGUACUGUGCAGG against PPA1 | -1.37
AUAGUUGCCGGUGCUCACC against PICK1 | -3.04
UUUGCAUCCCUCGCACUUG against MT3 | 0.331

Sequence | seed-corrected z-score
UUUGUCGUCACUGUAUUCC against ING5 | -0.505
UAGGCAUCCGUAUCCCUGC against FAM131B | 0.847
UCUUUAGGAAUGUAAAGCC against SKIV2L2 | 0.824
UAGGGUGAGUCAAUAAUGG against CSTF2T | -0.0525
UUUCUUCACGUGGAUAGCC against GABRG2 | 0.574
AAAGGUACUCUUGGGCAGG against EEF1G | -0.242
UCGGCAAUAAUCUCGGCCU against HNRNPA0 | 0.556
UAAUAGUCAGGUUCCCUGU against OR6C2 | -0.02
UCUGCUUGUAGUGAAAGUC against DUSP9 | -3.42
UUCUCAUCGAGCCUGAAGU against FAM187B | 1.36
AGCUUGUACAGUGUUAUCC against PTPN4 | -2.22
UAAUAGACCACGGAGUCUU against TMEM130 | -3.42
AAACCGAUAAGAACUGAGA against TMEM41A | 0.54
AAAUCUGCACUCUUGGUCA against RGS11 | -2.54
UAUAUGAUUAACAAAACGG against XKR3 | 0.439
UAGGUUGUGACUGGUGGUG against ARID5A | -3.43
UAAAUAGCAAAUUGCAUAC against DNAJB3 | 1.32
UUGCGGUAGACGAUGAUGC against ADAM8 | -1.99
AAGUUUAUGGACAAUUUCC against SMYD5 | 0.313
AAAGAUACAUCUGCCUUCC against CMPK1 | -0.0168
AUCCAGUUCACGUAGGCAG against TPSG1 | -2.87
AAACUGGUCAUCAUCCACC against SIKE1 | 0.42
UUUGCGGUCACAAUUGGGC against IGFBP5 | -0.759

Sequence | seed-corrected z-score
UUGUUAUGAAUGUACAUCG against TMEM181 | -5
UUUGCAGCUAGUGAUGCGC against ABHD8 | -0.567
AUAUCUUCGAAAGUAAAUC against RPF2P1 | 1.14
AUACUGGUUAGAAUCAGAC against EVI5 | -0.0438
UCCAGUGCAAUGACUCUUG against ZNF114 | -2.45
UUCAUUAUGUGGAACAUAC against CYP19A1 | -1.02
AAGCAUGUUGGUAACCUCG against PLA2G3 | -2.04
UGCACGAUCCGUUUGCUUC against RNASE11 | -0.108
UAACAUCUUCGAACUGCGG against MAU2 | -1.35
UCUGGGAAAACAUGGUUGU against DUBR | -1.17
AUCGUAACAAGAAAGUUCC against RNF17 | 1.39
UUUAGAACUGGUUAUUUUC against DEFB116 | 0.117
UCUGGGAACACCCUCAGCA against GABRR2 | -0.593
ACACUCAAAAUUACCAGCU against LEMD2 | -1.09
UUUCUUAUCUCUGUUGUUC against CRCP | 0.4
UUCUAAGAAAGCGAGCUGC against EID2B | -0.614
AGGGUAUUUACCUUCUUGC against LOC729696 | -2.56
UAAUCUUUUCAUGCAACUC against SNCA-AS1 | -2.06
UUGAUCACCACUUCGGAGC against CHRM1 | -0.914
UGAGCUACCAUAUGCUUCA against RBMY1F | -0.266
AAUACUCUCAGUUCGAAUG against TXNDC15 | 0.939
UCCGGAGUAAGCUUCAACC against DHX9 | -0.429
UUUGAUUAAAAGGUCUCUG against PIGX | -1.29

Sequence | seed-corrected z-score
UUUACAGCUGAUGAUAUGG against RWDD4 | -0.249
UUUUGGUCGUCGUUCUUCU against COMP | -2.12
UUCUAGAUAAUAACUCUCC against CCDC47 | 0.297
UAUGUAACAGGAUCCUGCC against RFC1 | 0.0202
UGAGUUGAAGGUCUGCCCG against MPND | -0.48
ACAGGGACAAUGUAGGAAG against PRSS47 | -2.17
AAAUUAAUCUUCUUCAUUC against COX17 | 0.109
UGAGUUUCCACUUCCAGCC against UBQLN4 | -2.2
UCCGUUUCCACAUGGUCGC against TEKT4 | 0.747
UACGUGAGCUGUGAUGAGC against IRF4 | -0.522
UAAAAUACCCACGUGGUUC against TMEM150A | 0.686
AACUAGAAUAAAGAAGAUG against SLC6A9 | 0.0838
UUGGGUACCUCAGUCCACA against SNRPD2 | -2.98
UAUUCCCUAAUAAAGCAGG against ZMYM5 | 0.289
UACAGUGACGAGAAGUUCU against RALGDS | 0.583
UUGCGAACAAUAGGGUUAG against PZP | -0.222
UACAAGCCCAGUUGAGAUC against DSTNP4 | -0.547
UAGUCAACGUUGGACACGG against PRR22 | 0.319
AAGAUGUCUGUGGUCAUGG against PLCB2 | 1.04
UUUUGUGCAUAGACCAUAG against DHRS12 | -0.542
UCAUCUAGAAGAAUAUUCU against SGK494 | 0.387
UCAGGGUGCAGCAUGAAUC against LOC338667 | 0.765
UAUAUCACCAUAUAAUCAC against ADRA2B | -0.259

Sequence | seed-corrected z-score
UGCACAUCCUUGUCUAUGC against SGSM2 | 0.184
UGUUUAUUAGAAGUGACUC against FOLR2 | -0.238
AGACAGAUGCGUUUGAUUC against PYDC2 | 0.835
ACGGUUUUUACAUCGAUUC against PTPRO | 0.657
UGAUAUAGGAGUUAGACUG against KRTAP2-2 | 0.0896
AGUACUACCAAAGAGAUGG against TBC1D23 | 0.0728
UUUGGAGAACUCCCUGGGC against FLYWCH1 | -0.00776
UGUCGAAACAGGAGGCGCU against ZNF579 | -1.11
UCAUUGUUGAGGUGCGUGA against CDK5R1 | 1.16
UCUCCUCCUCGAAAAGUGC against SLC12A7 | 0.16
UUUGCUACAGAAUUGCUUG against ANAPC16 | -1.17
UUUCUGCACAGGAAUAUCG against CD37 | -3.03
UAAGCACACAUUUACUUGG against HIST1H2BG | 0.782
UCAGCUAACAAAGAGUCGC against STAG3 | 0.617
UGUUGUACCACUGUCAGAG against PPM1G | -0.406
UAAGUUCUUAGAGUUUUGG against TP53TG3 | 0.271
UAAGUCAGGAUAUUCGCUC against CRELD2 | -1.22
UCUCGAGUUAUGUGGUUGG against RAD51D | 0.265
